PLK1 PBD inh – qHTS for Inhibitors of PLK1-PDB (polo-like kinase 1 - polo-box domain): Primary Screen; Plk1 PBD binding of FITC phosphopeptide, fluorescence polarization; Potency, µM, for inactives: max response, negative = inhibition, usual class: inhibitors; 2.8% of 360,000 active; AID 720504, 2013; also: potency is read from the fitted curve at half-maximal effect; series mostly up to about 57 µM; % is scaled to controls: 0 for no effect and ±100 for the full control effect; nearly all actives have a fitted effect of over 65% in size
Target sequence (P53350 whole entry, looked up, the tested form may be a part): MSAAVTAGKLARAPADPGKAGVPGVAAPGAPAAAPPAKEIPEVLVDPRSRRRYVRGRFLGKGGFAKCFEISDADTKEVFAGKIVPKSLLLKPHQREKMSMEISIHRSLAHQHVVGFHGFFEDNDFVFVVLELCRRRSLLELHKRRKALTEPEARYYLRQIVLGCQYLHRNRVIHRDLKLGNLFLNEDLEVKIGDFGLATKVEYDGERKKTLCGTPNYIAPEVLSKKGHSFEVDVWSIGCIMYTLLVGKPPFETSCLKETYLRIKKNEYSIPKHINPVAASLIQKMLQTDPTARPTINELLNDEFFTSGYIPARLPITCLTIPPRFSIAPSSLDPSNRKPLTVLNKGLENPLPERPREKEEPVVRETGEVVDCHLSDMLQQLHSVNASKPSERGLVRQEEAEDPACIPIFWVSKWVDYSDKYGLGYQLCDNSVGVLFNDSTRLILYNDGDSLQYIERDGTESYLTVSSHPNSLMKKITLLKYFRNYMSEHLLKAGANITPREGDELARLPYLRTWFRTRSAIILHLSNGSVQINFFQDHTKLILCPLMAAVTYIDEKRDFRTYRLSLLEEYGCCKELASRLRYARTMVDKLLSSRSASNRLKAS
HP1b chromo inh – HTS for Inhibitors of HP1-beta Chromodomain Interactions with Methylated Histone Tails. Chromobox protein homolog 1 (Homo sapiens), P83916. AlphaScreen HP1-beta / biotin-H3K9me3 peptide binding. Potency, µM (top dose mostly 114 µM), for inactives: at the top dose activity change, negative = inhibition, usual class: inhibitors. 0.56% of 390,000 active. AID 540317, 2011; also: potency is read from the fitted curve at half-maximal effect; nearly all actives have a fitted effect of over 70% in size
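Compound inhibition of the preformed complex between 50 nM HP1-beta and 50 nM biotinylated H3K9me3 peptide was read by AlphaScreen. Buffer was PBS pH 7.4 with 0.01% Tween-20. Incubations ran 30 min at room temperature, with 10 ug/mL donor/acceptor beads.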
BAZ2B block – qHTS Assay for Inhibitors of BAZ2B. Bromodomain adjacent to zinc finger domain protein 2B (Homo sapiens), Q9UIF8. AlphaScreen BAZ2B-H3K14Ac peptide displacement. Potency, µM (series often up to 114 µM), for inactives: at the top dose activity change, negative = inhibition, usual class: inhibitors. 4.4% of 360,000 active. AID 504333, 2011; also: potency is read from the fitted curve at half-maximal effect; % is scaled to controls: 0 for no effect and ±100 for the full control effect; nearly all actives have a fitted effect of over 60% in size
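AlphaScreen displacement of biotin-H3(5-23)K14Ac peptide (50 nM final) from BAZ2B (50 nM final) in PBS pH 7.4, 0.01% Tween-20; complex preformed 30 min RT, then compounds (top 110 uM) 30 min RT, beads 20 min dark.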
PI5P4K alpha inh – qHTS for Inhibitors of phosphatidylinositol 5-phosphate 4-kinase (PI5P4K); Phosphatidylinositol 5-phosphate 4-kinase type-2 alpha (Homo sapiens), P48426; PI5P4Kalpha enzyme, ADP-Glo luminescence, 60 min; hits give low values; max response, %; 1.2% of 330,000 active; active = max response of -50% or lower; inconclusive = between -30% and -50%; inactive = -30% or higher; also: value at the top dose of about 77 µM; % is scaled to controls: 0 for no effect and ±100 for the full control effect
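PI5P4Kalpha ADP-Glo assay; 5 microM ATP final; 60 min RT reaction; HEPES pH 7.4/EGTA/CHAPS, 5% DMSO; controls lacking substrate or enzyme; luminescent end-point.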
JMJD2A Tudor – qHTS Assay for Inhibitors of JMJD2A-Tudor Domain; AlphaScreen JMJD2A-Tudor / H3K4me3 peptide binding; Potency, µM (series often up to 114 µM), for the others: top-dose activity change, negative = inhibition, most hits filed as inhibitors; 4.4% of 390,000 active; AID 504339, 2011; also: potency is read from the fitted curve at half-maximal effect; % is scaled to controls: 0 for no effect and ±100 for the full control effect; nearly all actives have a fitted effect of over 50% in size
G9a block – qHTS Assay for Inhibitors of Histone Lysine Methyltransferase G9a. Histone-lysine N-methyltransferase EHMT2 (Homo sapiens), Q96KQ7. G9a H3K9 monomethylation, AlphaScreen, 2 h. Potency, µM (titrated, usually from 102 µM), inactives show at the top dose activity, negative = inhibition, usual class: inhibitors. 8.8% of 350,000 active; also: potency is read from the fitted curve at half-maximal effect; % is scaled to controls: 0 for no effect and ±100 for the full control effect; nearly all actives have a fitted effect of over 75% in size
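AlphaScreen read-out: biotin-H3K9 peptide (500 nM) methylation by 20 nM enzyme with 20 uM SAM, 2 h at room temperature after 15 min compound preincubation; anti-monomethyl H3K9 antibody plus donor/acceptor beads, 10 min dark.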
* = called active by the depositor; ? = inconclusive; · = no result given; ! = not active in a repeat; [ ] = another dose, or the depositor's remark. In the library only some 12% were active in any assay of this set; here they are far more common. Unless noted, calls follow the shape of the dose curve; as a rule, active = well fitted curve in the direction sought with a large enough effect; inconclusive = small, poorly fitted or top-dose-only effect, or another doubt; inactive = no such curve, though single readings can be large; an effect the other way counts as inactive or inconclusive.

SMILES	PLK1 PBD inh	HP1b chromo inh	BAZ2B block	PI5P4K alpha inh	JMJD2A Tudor	G9a block
COc1cccc(C2C(C(=O)c3cc4ccccc4o3)=C(O)C(=O)N2CCN2CCOCC2)c1 (stereo not drawn)	-19%	7%	-13%	4	-24%	45µM*
Cc1ccccc1N(C)S(=O)(=O)c1nnc(NC(=O)c2ccccc2F)s1	-24%	32%	14µM*!	-18	45µM*!	4µM*!
COc1ccc(C2C(C(C)=O)=C(O)C(=O)N2c2cccnc2)c(OC)c1 (stereo not drawn)	-4%	16%	?	-4	25µM*	-3%[59 µM]
COc1cc(C2Nc3ccccc3C(=O)N2Cc2ccccc2)ccc1OCc1ccc(NC(C)=O)cc1 (stereo not drawn)	·	·	·	·	-22%	·
CN1C(C(=O)c2ccccc2)=C(N)c2ccccc2S1(=O)=O	3%	21%	-16%	0	-26%	-28%
c1ccc(C2CCC(N3CCN(c4ccccc4)CC3)CC2)cc1 (stereo not drawn)	-13%	2%	?	0	?	56µM*
CCOc1ccc(-c2nc(S(=O)(=O)c3ccccc3)c(N3CCOCC3)o2)cc1	-11%	31%	-36%	1	-20%	50µM*
Cc1cccc(/C=N\NC(=O)c2csnn2)c1	-9%	11%	?	-23	79µM*	9%[0.501 µM]
CN1C(=O)NC(c2ccccc2[N+](=O)[O-])C2=C1CC(C)(C)CC2=O (stereo not drawn)	-16%	-16%	-20%	-2	-12%	50µM*
Fc1cc(F)cc(-c2oncc2-c2nnnn2-c2ccccc2)c1	?	3%	3%	2	79µM*	7%[59 µM]
CCn1c(-c2ccccn2)nc2cc(S(=O)(=O)N(C)C)ccc21	-3%	8%	14%	4	-13%	50µM*
O=c1[nH]c(NNC(=S)NCc2ccccc2)nc2c1C1(CCCCC1)Cc1ccccc1-2	?	?	?	-21	?	20µM*
COc1ccc(C2=C(C)C(=NCCCN3CCN(c4cc(C)ccc4C)CC3)NS2(=O)=O)cc1	·	13%	-10%	·	-15%	-32%[59 µM]
CC(=O)c1cc(NC(=O)c2cccc(C(F)(F)F)c2)c(=O)oc1C	24µM*	-12%	-20%	12	-20%[11.4 µM]	25µM*
CCCCCC(=O)N1C[C@H](n2cc(C3CC3)nn2)[C@@H](O)C[C@@H]1c1ccccc1	1%	·	·	2	·	·
N#Cc1nc(-c2ccccc2Cl)oc1NCc1ccco1	-8%	-30%	50µM*	·	?	?
CCOC(=O)C1CCCN(Cc2cc(OC)c(O)c(OC)c2)C1 (stereo not drawn)	-8%	-54%	?	·	2.2µM*	?
O=C(NC1CC1)c1cccc(NC(=O)c2cnn(-c3ccccc3)n2)c1	7%	19%	·	4	-18%	·
Cc1ccc(NC(=O)Cn2c(C)cc(C)c(C#N)c2=O)c(Cl)c1	-10%	35%	-39%	·	-6%	?
COc1ccc(N(CC(=O)Nc2cccc(Cl)c2C)S(=O)(=O)c2c(C)nn(C)c2C)cc1	·	43%	·	·	-5%	3%[59 µM]
CC[C@@H](C)[C@H](NS(=O)(=O)c1cccc2ccccc12)C(=O)N[C@H](C=O)Cc1c[nH]c2ccccc12	·	·	·	·	·	0%[59 µM]
Cc1cc2oc(C(=O)Nc3c(C(=O)Nc4ccccc4)oc4ccccc34)cc(=O)c2cc1C	·	60%	1%	·	-4%	9%[59 µM]
N#CCCN(C(=O)CSc1nnc(-c2ccncc2)n1C1CC1)c1ccccc1	-3%	42%	-27%	2	-3%	2%[2.33 µM]
COc1ccc(-c2noc(-c3cc(C(C)C)[nH]n3)n2)cc1	·	10%	0%	·	-19%	3%[59 µM]
COc1cc(/C=C/C(=O)O)cc(S(=O)(=O)N2CCc3ccccc32)c1OC	3%	37%	-19%	-8	-12%	2%
SMILES	PLK1 PBD inh	HP1b chromo inh	BAZ2B block	PI5P4K alpha inh	JMJD2A Tudor	G9a block
O=C(O)Cc1ccc(C(=O)c2ccccc2F)s1	-1%	29%	-22%	-18	-5%	45µM*
O=C1c2ccccc2C(=O)N1CC#CCN1CCN(C2CCCCC2)CC1	-2%	15%	?	1	?	20µM*
COc1cccc(N2CCN(C(=O)c3ccc(NC(=O)c4nsc5ccccc45)cc3)CC2)c1	·	1%[57 µM]	-13%	·	-35%	-29%[59 µM]
O=C(Cc1sc(Nc2ccccc2)nc1-c1ccccc1)NCc1ccccc1	-4%	?	-7%	3	-29%	50µM*
Cc1ccc2nc(Nc3nc(-c4ccccc4)cc(=O)[nH]3)nc(C)c2c1	-4%	28%	-2%	-7	-16%	14%
O=C(NC(=S)Nc1ccccc1[N+](=O)[O-])c1ccccc1	-18%	?	-18%	-6	?	25µM*
CCNC(=S)Nc1ccc(N(c2ccccc2)C(C)C)cc1	?	-19%	-36%	·	?	?
Nc1cccnc1S(=O)(=O)c1cccc(C(F)(F)F)c1	-9%	35%	·	1	-7%	·
CC(=O)[C@H]1[C@@H]2C(=O)N(c3cccc(Cl)c3)C(=O)[C@@H]2[C@H]2c3ccccc3C=CN21	?	2%	?	-18	?	1.4µM*
COc1ccc(CNC(=O)Cc2c(C)c3c(cc(C)c4c(C)coc43)oc2=O)cc1OC	·	32%	0%	·	-8%	2%[59 µM]
CN(c1ccccc1)S(=O)(=O)c1cccc(C(=O)NCC(c2cccs2)N2CCOCC2)c1 (stereo not drawn)	-15%	·	·	4	·	·
C#CCOCCOCCOCCNc1nc(N2CCN(C(=O)[C@H]([C@@H](C)CC)n3cc(CCCCN)nn3)CC2)nc(N2CCN(C(=O)[C@H](CCCCN)n3cc(CCCC)nn3)CC2)n1	1%	10%	-1%	18	-22%	20%[2.33 µM]
C=CCn1c(-c2cnn(-c3ccccc3)c2N)n[nH]c1=S	-2%	6%	-21%	7	4µM*	7.9µM*
CN(CC(=O)Nc1cccc(F)c1)C(=O)c1cc(=O)[nH]c2ccccc12	-21%	35%	10%	6	-5%	8.9µM*
OC(COc1ccc(Cl)cc1)CN1CCN(c2ccccn2)CC1 (stereo not drawn)	3%	14%	·	-3	-10%	·
Cc1cc(C)c2c(=O)n(CC(=O)N3CCC(Cc4ccccc4)CC3)sc2n1	·	·	1%	·	·	1.6µM*
COc1ccc(CCC(=O)NC2CC(=O)N(c3ccc(OC)cc3)C2)cc1 (stereo not drawn)	·	27%	8%	·	-12%	44%[59 µM]
CN(C)CCCN(C(=O)COc1ccc(Cl)cc1)c1nc2ccc(F)cc2s1	-9%	40%	16%	29	-9%	56µM*
